# For part of these data: Entries with a potency or affinity are not part of this list. Activity calls are given as the source filed them.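 How the source made its calls, unless noted: active means compound raising the membrane signal above positive-control mean plus 3 SD in both repeats, and a primary screen hit; inactive means the rest.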
# Assays:
# [1] = test system: TRPC4 beta (transient receptor potential cation channel C4), mouse; assay: TRPC4 cation channel opening, retest – cell-based, Fluo4 calcium, HEK293 TRPC4beta/mu-opioid, duplicates, 10 µM, confirmation (AID 2426;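 active means fluorescence ratio normalized to control raised more than 50% in primary screen plus both repeat runs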;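 on activation: percent rise of integrated ratio over buffer wells lacking compound which define 0%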); details: Fluo4 calcium fluorescence, at 10 µM; active compounds read high
# [2] = test system: transient receptor potential cation channel C4 beta (TRPC4), mouse; assay: TRPC4 cation channel opening, second retest – cell-based, second round, Fluo4, HEK293 TRPC4beta/mu-opioid, 1 µM, confirmation (AID 2461;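 active means primary screen active and over 50% activation in each of two duplicate runs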;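 on activation: 0% = wells without test compound as baseline of integrated fluorescence ratio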); details: Fluo4 calcium fluorescence, at 1 µM; active compounds read high
# [3] = test system: TRPC4 (transient receptor potential cation channel C4 beta), mouse; assay: potentiation of DAMGO EC20 TRPC4 response – cell-based, second round, Fluo-4, HEK293 TRPC4beta/mu-opioid, 1 µM, confirmation (AID 2554;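 active means primary screen hit whose fluorescence ratio, in both repeats, exceeds the weak agonist control mean by 3 SD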); details: DAMGO EC20, Fluo-4 calcium flux, at 1 µM; active compounds read high
# [4] = test system: TRPC4 beta (transient receptor potential cation channel C4), mouse; assay: potentiation of DAMGO EC20 TRPC4 response – cell-based, Fluo-4, HEK293 TRPC4beta/mu-opioid, confirmation (AID 2555;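 active means primary screen hit whose calcium fluorescence ratio, in both repeats, exceeds the weak agonist control mean by 3 SD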); details: DAMGO EC20, Fluo-4 calcium flux, at 10 µM; active compounds read high
# [5] = target: Short transient receptor potential channel 4 (Mus musculus) (UniProt Q9QUQ5); assay: blockers of DAMGO-evoked TRPC4 calcium flux – cell-based, Fluo4, HEK293 TRPC4beta/mu-opioid, confirmation (AID 2636;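 active means calcium signal cut by more than 3 SD below the full-agonist control yet still positive, in both repeats and the earlier primary screen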); details: at 10 µM; active compounds read high
# Sequence of Short transient receptor potential channel 4 (Mus musculus) (Q9QUQ5 whole entry, looked up): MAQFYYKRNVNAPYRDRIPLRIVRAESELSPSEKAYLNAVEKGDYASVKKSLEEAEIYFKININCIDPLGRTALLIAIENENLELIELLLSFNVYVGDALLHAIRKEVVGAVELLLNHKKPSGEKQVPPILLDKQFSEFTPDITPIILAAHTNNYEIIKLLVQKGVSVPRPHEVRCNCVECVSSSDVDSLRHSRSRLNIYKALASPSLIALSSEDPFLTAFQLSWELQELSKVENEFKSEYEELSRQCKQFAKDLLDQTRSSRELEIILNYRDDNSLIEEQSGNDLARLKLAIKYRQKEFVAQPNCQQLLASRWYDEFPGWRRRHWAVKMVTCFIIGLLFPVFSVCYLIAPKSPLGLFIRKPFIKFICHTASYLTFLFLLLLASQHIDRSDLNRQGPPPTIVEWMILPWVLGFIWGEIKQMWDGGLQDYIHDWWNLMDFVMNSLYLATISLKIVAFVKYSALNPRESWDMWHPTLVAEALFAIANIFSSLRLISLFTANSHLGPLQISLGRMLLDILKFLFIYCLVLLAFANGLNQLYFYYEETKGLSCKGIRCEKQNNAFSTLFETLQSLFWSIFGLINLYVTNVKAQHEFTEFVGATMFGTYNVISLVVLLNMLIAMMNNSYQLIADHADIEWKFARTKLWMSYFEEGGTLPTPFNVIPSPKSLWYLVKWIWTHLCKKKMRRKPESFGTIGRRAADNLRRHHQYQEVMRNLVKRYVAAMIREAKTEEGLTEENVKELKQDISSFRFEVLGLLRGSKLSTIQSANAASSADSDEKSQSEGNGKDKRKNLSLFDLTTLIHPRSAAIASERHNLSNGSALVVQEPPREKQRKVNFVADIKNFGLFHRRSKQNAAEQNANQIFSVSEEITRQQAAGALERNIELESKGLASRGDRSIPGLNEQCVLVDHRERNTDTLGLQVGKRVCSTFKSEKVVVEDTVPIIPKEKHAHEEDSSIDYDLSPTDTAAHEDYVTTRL
# [6] = target: Short transient receptor potential channel 4 (Mus musculus) (UniProt Q9QUQ5); assay: blockers of DAMGO-evoked TRPC4 calcium flux – cell-based, second round, Fluo4, HEK293 TRPC4beta/mu-opioid, 1 µM, confirmation (AID 2637;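 active means calcium signal ratio cut to more than 3 SD under the fully stimulated control mean yet still positive, in both repeats and the primary screen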); details: at 1 µM; active compounds read high
# [7] = target: Short transient receptor potential channel 4 (Mus musculus) (UniProt Q9QUQ5); assay: potentiation of DAMGO-evoked TRPC4 calcium signal – cell-based, HEK293 TRPC4/mu-opioid, Fluo-4 calcium, EC20 DAMGO, dose response (AID 434941;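 active means earlier screen potentiator hit that boosts the TRPC4 ion channel at some dose, with a dose response; inactive means no potentiation, no dose response, or not a prior hit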;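 further: calcium entry triggered by an EC20 dose of DAMGO at the co-expressed mu-opioid receptor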)
# [8] = target: Short transient receptor potential channel 4 (Mus musculus) (UniProt Q9QUQ5); assay: block of DAMGO-driven TRPC4 calcium entry – cell-based, HEK293 TRPC4/mu-opioid, Fluo-4 calcium, dose response (AID 434942;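 active means primary screen inhibitor hit that blocks the TRPC4 channel at some tested dose, yielding a dose curve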)
# [9] = target: Short transient receptor potential channel 6 (Mus musculus) (UniProt Q61143); assay: TRPC6 blockade by TRPC4 inhibitor hits – cell-based, HEK293, membrane potential dye, duplicate, selectivity assay for TRPC4 inhibitor project, confirmation (AID 434948;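 active means active in primary screen and both duplicates, each dropping signal beyond three positive-control SD with fluorescence still positive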); details: HEK293 TRPC6, membrane potential dye fluorescence, at 10 µM, stimulated with maximal-effect acetylcholine; active compounds read high
# Sequence of Short transient receptor potential channel 6 (Mus musculus) (Q61143 whole entry, looked up): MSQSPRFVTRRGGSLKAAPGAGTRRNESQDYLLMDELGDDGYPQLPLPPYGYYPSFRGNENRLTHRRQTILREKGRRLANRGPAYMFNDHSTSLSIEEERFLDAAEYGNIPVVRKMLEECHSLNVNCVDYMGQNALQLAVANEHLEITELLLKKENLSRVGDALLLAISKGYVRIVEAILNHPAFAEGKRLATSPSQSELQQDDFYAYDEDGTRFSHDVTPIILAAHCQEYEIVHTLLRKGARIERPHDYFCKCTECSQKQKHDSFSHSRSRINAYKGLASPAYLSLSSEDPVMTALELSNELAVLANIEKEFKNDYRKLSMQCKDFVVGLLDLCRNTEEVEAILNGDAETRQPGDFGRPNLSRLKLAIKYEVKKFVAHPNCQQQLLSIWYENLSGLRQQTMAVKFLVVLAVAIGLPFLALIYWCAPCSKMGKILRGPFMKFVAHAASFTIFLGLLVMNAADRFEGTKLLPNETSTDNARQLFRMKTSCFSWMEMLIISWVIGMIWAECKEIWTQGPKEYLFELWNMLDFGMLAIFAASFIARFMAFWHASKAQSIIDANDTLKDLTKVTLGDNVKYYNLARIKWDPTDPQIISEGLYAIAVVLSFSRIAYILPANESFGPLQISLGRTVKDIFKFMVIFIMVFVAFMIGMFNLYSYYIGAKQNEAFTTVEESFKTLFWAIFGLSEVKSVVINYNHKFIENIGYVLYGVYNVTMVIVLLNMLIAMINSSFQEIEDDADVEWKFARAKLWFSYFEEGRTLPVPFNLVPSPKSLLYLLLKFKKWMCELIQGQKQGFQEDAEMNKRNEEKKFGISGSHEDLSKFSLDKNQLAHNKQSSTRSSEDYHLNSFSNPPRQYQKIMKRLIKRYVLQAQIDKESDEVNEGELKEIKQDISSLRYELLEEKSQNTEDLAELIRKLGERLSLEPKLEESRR
# [10] = target: Short transient receptor potential channel 6 (Mus musculus) (UniProt Q61143); assay: TRPC6 opening by TRPC4 activator hits – cell-based, HEK293, membrane potential dye, duplicate, selectivity assay for TRPC4 activator project, confirmation (AID 434950;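 active means membrane potential signal rise above negative control mean plus 3 SD in both duplicates, also active in the earlier TRPC4 screen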;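 on activation: 0% = buffer only wells and 100% = acetylcholine maximal-effect wells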); details: HEK293 TRPC6, membrane potential fluorescence, at 10 µM; activation: active compounds read high; outcome: activation
# [11] = target: Short transient receptor potential channel 6 (Mus musculus) (UniProt Q61143); assay: positive modulators of mouse TRPC6 channel – HEK293 cells, membrane potential dye, duplicate, selectivity assay for TRPC4 potentiator project, confirmation (AID 434952); details: HEK293 TRPC6, membrane potential dye fluorescence, at 10 µM, maximal acetylcholine added after compound; active compounds read high
# [12] = target: Short transient receptor potential channel 4 (Mus musculus) (UniProt Q9QUQ5); assay: calcium flux activators in TRPC4/5HT1a cells, counter-screen for TRPC4 activator project, cell-based, second counter screen, HEK293 TRPC4/5HT1a, Fluo-4 (AID 434977;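 active means calcium signal rise above buffer-control mean plus 5 SD in both duplicates, and also a hit in the primary screen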;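 on activation: plate controls were assay buffer for no effect and maximal serotonin response for full effect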); details: Fluo-4 calcium flux, at 10 µM; active compounds read high
# [13] = serotonin-gated TRPC4 signal block – cell-based, second counter screen, HEK293 TRPC4/5HT1a, Fluo-4, counter-screen for TRPC4 inhibitor project, confirmation (AID 434978;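 active means primary screen active whose calcium signal fell more than 3 SD beyond the full-serotonin control mean in both duplicate plates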;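 further: serotonin given first at submaximal then at maximal dose after compound preincubation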); details: Fluo-4 calcium flux, at 10 µM, serotonin added to trigger calcium flux; active compounds read high
# [14] = test system: TRPC4 (mouse), co-expressed with 5HT1a in HEK293; assay: enhancement of serotonin-evoked TRPC4 response – cell-based, second counter screen, HEK293 TRPC4/5HT1a, Fluo-4, counter-screen for TRPC4 potentiator project, confirmation (AID 434979;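 active means signal rise over 3 SD above mean of control wells given weak agonist, in both repeats and first screen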); details: Fluo-4 calcium flux, at 10 µM, serotonin added at its EC20 dose; active compounds read high
# [15] = nonspecific calcium rise without TRPC4 – cell-based, HEK293 mu-opioid receptor line, counter-screen for TRPC4 activator project, confirmation (AID 449723;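 active means hit in primary screen, with calcium signal over 5 SD above buffer well mean in both duplicates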;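 further: counter screen cells carry the mu-opioid receptor alone and lack TRPC4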); details: HEK293 mu-opioid cells, Fluo-4 calcium fluorescence, at 10 µM; active compounds read high
# [16] = nonspecific potentiation of DAMGO calcium response – cell-based, HEK293 mu-opioid receptor line, counter-screen for TRPC4 allosteric potentiator project, confirmation (AID 449724;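 active means calcium signal rise more than 3 SD above the low-dose agonist control mean, in both duplicate plates and the primary screen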); details: HEK293 mu-opioid receptor cells, Fluo-4 calcium flux, at 10 µM, compound added before EC20 DAMGO stimulus; active compounds read high
smiles,measurement,setting,value
CN1CCCC(OC(=O)c2cc(Cl)cc(Cl)c2)C1 (stereo not given),activation,[1],186% (active)
same,activation,[2],112% (active)
same,outcome,[3],inactive
same,outcome,[4],inactive
same,outcome,[5],inactive
same,outcome,[6],inactive
same,outcome,[7],inactive
same,outcome,[8],inactive
same,outcome,[9],inactive
same,activation,[10],38.5% (active)
same,outcome,[11],inactive
same,activation,[12],67.9% (active)
same,outcome,[13],inactive
same,outcome,[14],inactive
same,outcome,[15],inactive
same,outcome,[16],inactive
Cc1ccc(-n2cc(CNCCc3ncc(C)[nH]3)c(-c3ccc(F)cc3)n2)cc1,activation,[1],177% (active)
same,outcome,[2],inactive
same,outcome,[3],inactive
same,outcome,[4],inactive
same,outcome,[5],inactive
same,outcome,[6],inactive
same,outcome,[7],inactive
same,outcome,[8],inactive
same,outcome,[9],inactive
same,outcome,[10],inactive
same,outcome,[11],inactive
same,activation,[12],14.9% (active)
same,outcome,[13],inactive
same,outcome,[14],inactive
same,outcome,[15],inactive
same,outcome,[16],inactive
CN(C)CCCN(C(=O)c1ccc(C(=O)c2ccccc2)cc1)c1nc2ccc(F)cc2s1,activation,[1],83% (active)
same,outcome,[2],inactive
same,outcome,[3],inactive
same,outcome,[4],inactive
same,outcome,[5],inactive
same,outcome,[6],inactive
same,outcome,[7],inactive
same,outcome,[8],inactive
same,outcome,[9],inactive
same,outcome,[10],inactive
same,outcome,[11],inactive
same,outcome,[12],inactive
same,outcome,[13],inactive
same,outcome,[14],inactive
same,outcome,[15],inactive
same,outcome,[16],inactive
CC1CC(C)CN(CCCNC(=O)c2nn(C)c3c2CS(=O)(=O)c2ccccc2-3)C1 (stereo not given),activation,[1],112% (active)
same,activation,[2],72% (active)
same,outcome,[3],inactive
same,outcome,[4],inactive
same,outcome,[5],inactive
same,outcome,[6],inactive
same,outcome,[7],inactive
same,outcome,[8],inactive
same,outcome,[9],inactive
same,activation,[10],40.5% (active)
same,outcome,[11],inactive
same,activation,[12],43.2% (active)
same,outcome,[13],inactive
same,outcome,[14],inactive
same,outcome,[15],inactive
same,outcome,[16],inactive
CCCCCSc1nnc2c(n1)OC(c1cccn1C)N(C(C)=O)c1ccccc1-2 (stereo not given),outcome,[1],inactive
same,outcome,[2],inactive
same,outcome,[3],inactive
same,outcome,[4],inactive
same,outcome,[5],inactive
same,outcome,[6],inactive
same,outcome,[7],inactive
same,outcome,[8],inactive
same,outcome,[9],inactive
same,outcome,[10],inactive
same,outcome,[11],inactive
same,activation,[12],18% (active)
same,outcome,[13],inactive
same,outcome,[14],inactive
same,outcome,[15],inactive
same,outcome,[16],inactive
Fc1ccc(-c2nnc(CN3CCN(c4ncc(C(F)(F)F)cc4Cl)CC3)o2)cc1,activation,[1],120% (active)
same,outcome,[2],inactive
same,outcome,[3],inactive
same,outcome,[4],inactive
same,outcome,[5],inactive
same,outcome,[6],inactive
same,outcome,[7],inactive
same,outcome,[8],inactive
same,outcome,[9],inactive
same,activation,[10],35.5% (active)
same,outcome,[11],inactive
same,activation,[12],23.8% (active)
same,outcome,[13],inactive
same,outcome,[14],inactive
same,outcome,[15],inactive
same,outcome,[16],inactive
CCOC(=O)C1(CCOc2ccccc2)CCN(Cc2ccc(NC(C)=O)cc2)CC1,activation,[1],146% (active)
same,activation,[2],68% (active)
same,outcome,[3],inactive
same,outcome,[4],inactive
same,outcome,[5],inactive
same,outcome,[6],inactive
same,outcome,[7],inactive
same,outcome,[8],inactive
same,outcome,[9],inactive
same,activation,[10],51% (active)
same,outcome,[11],inactive
same,outcome,[12],inactive
same,outcome,[13],inactive
same,outcome,[14],inactive
same,outcome,[15],inactive
same,outcome,[16],inactive
Cc1ccc2oc(=O)c3cnn(CC(=O)NC4CCN(Cc5ccccc5)CC4)c3c2c1,activation,[1],68% (active)
same,outcome,[2],inactive
same,outcome,[3],inactive
same,outcome,[4],inactive
same,outcome,[5],inactive
same,outcome,[6],inactive
same,outcome,[7],inactive
same,outcome,[8],inactive
same,outcome,[9],inactive
same,outcome,[10],inactive
same,outcome,[11],inactive
same,outcome,[12],inactive
same,outcome,[13],inactive
same,outcome,[14],inactive
same,outcome,[15],inactive
same,outcome,[16],inactive
CN(C)C(CNC(=O)c1cnc(Cl)c(Cl)c1)c1ccccc1 (stereo not given),activation,[1],169% (active)
same,activation,[2],151% (active)
same,outcome,[3],inactive
same,outcome,[4],inactive
same,outcome,[5],inactive
same,outcome,[6],inactive
same,outcome,[7],inactive
same,outcome,[8],inactive
same,outcome,[9],inactive
same,activation,[10],30.5% (active)
same,outcome,[11],inactive
same,outcome,[12],inactive
same,outcome,[13],inactive
same,outcome,[14],inactive
same,outcome,[15],inactive
same,outcome,[16],inactive
O=C(Nc1nnc(-c2ccccc2Cl)o1)c1nc2ccccc2s1,activation,[1],143% (active)
same,outcome,[2],inactive
same,outcome,[3],inactive
same,outcome,[4],inactive
same,outcome,[5],inactive
same,outcome,[6],inactive
same,outcome,[7],inactive
same,outcome,[8],inactive
same,outcome,[9],inactive
same,outcome,[10],inactive
same,outcome,[11],inactive
same,activation,[12],91.4% (active)
same,outcome,[13],inactive
same,outcome,[14],inactive
same,activation,[15],30.2% (active)
same,outcome,[16],inactive
CNCCCOc1ccc2c(c1)CCC2,activation,[1],75% (active)
same,outcome,[2],inactive
same,potentiation,[3],24% (active)
same,potentiation,[4],29% (active)
same,outcome,[5],inactive
same,outcome,[6],inactive
same,outcome,[7],inactive
same,outcome,[8],inactive
same,outcome,[9],inactive
same,activation,[10],57% (active)
same,outcome,[11],inactive
same,activation,[12],16.2% (active)
same,outcome,[13],inactive
same,outcome,[14],inactive
same,outcome,[15],inactive
same,outcome,[16],inactive
CCn1c(N2CCN(Cc3ccc([N+](=O)[O-])cc3)CC2)nc2ccccc21,activation,[1],100% (active)
same,activation,[2],83% (active)
same,outcome,[3],inactive
same,outcome,[4],inactive
same,outcome,[5],inactive
same,outcome,[6],inactive
same,outcome,[7],inactive
same,outcome,[8],inactive
same,outcome,[9],inactive
same,outcome,[10],inactive
same,outcome,[11],inactive
same,activation,[12],22% (active)
same,outcome,[13],inactive
same,potentiation,[14],18.3% (active)
same,outcome,[15],inactive
same,outcome,[16],inactive
Cc1cc(NC(=O)c2cnn3cccnc23)nn1CC(=O)Nc1cccnc1,outcome,[1],inactive
same,outcome,[2],inactive
same,potentiation,[3],22% (active)
same,potentiation,[4],109% (active)
same,outcome,[5],inactive
same,outcome,[6],inactive
same,outcome,[7],inactive
same,outcome,[8],inactive
same,outcome,[9],inactive
same,outcome,[10],inactive
same,outcome,[11],inactive
same,outcome,[12],inactive
same,outcome,[13],inactive
same,potentiation,[14],72.1% (active)
same,outcome,[15],inactive
same,outcome,[16],inactive
COc1ccc(C(=O)NC(=S)NNC(=O)c2c(-c3ccccc3)noc2C)cc1,activation,[1],100% (active)
same,outcome,[2],inactive
same,outcome,[3],inactive
same,outcome,[4],inactive
same,outcome,[5],inactive
same,outcome,[6],inactive
same,outcome,[7],inactive
same,outcome,[8],inactive
same,outcome,[9],inactive
same,activation,[10],28.5% (active)
same,outcome,[11],inactive
same,activation,[12],105% (active)
same,outcome,[13],inactive
same,outcome,[14],inactive
same,activation,[15],28.5% (active)
same,outcome,[16],inactive
COc1ccc(-n2cc(CNCCc3ncc(C)[nH]3)c(-c3ccccc3Cl)n2)cc1,activation,[1],214% (active)
same,outcome,[2],inactive
same,outcome,[3],inactive
same,outcome,[4],inactive
same,outcome,[5],inactive
same,outcome,[6],inactive
same,outcome,[7],inactive
same,outcome,[8],inactive
same,outcome,[9],inactive
same,activation,[10],30% (active)
same,outcome,[11],inactive
same,outcome,[12],inactive
same,outcome,[13],inactive
same,outcome,[14],inactive
same,outcome,[15],inactive
same,outcome,[16],inactive
